These results are taken from PubChem BioAssay (Tox21).

Structures are written as SMILES. Activity calls are given as the source filed them. Calls follow the shape of the full dose curve.
% is scaled to controls: 0 for no effect and ±100 for the full control effect; potency is read from the fitted curve at half-maximal effect.

Sequence of Acetylcholinesterase (Homo sapiens) (P22303 whole entry, looked up): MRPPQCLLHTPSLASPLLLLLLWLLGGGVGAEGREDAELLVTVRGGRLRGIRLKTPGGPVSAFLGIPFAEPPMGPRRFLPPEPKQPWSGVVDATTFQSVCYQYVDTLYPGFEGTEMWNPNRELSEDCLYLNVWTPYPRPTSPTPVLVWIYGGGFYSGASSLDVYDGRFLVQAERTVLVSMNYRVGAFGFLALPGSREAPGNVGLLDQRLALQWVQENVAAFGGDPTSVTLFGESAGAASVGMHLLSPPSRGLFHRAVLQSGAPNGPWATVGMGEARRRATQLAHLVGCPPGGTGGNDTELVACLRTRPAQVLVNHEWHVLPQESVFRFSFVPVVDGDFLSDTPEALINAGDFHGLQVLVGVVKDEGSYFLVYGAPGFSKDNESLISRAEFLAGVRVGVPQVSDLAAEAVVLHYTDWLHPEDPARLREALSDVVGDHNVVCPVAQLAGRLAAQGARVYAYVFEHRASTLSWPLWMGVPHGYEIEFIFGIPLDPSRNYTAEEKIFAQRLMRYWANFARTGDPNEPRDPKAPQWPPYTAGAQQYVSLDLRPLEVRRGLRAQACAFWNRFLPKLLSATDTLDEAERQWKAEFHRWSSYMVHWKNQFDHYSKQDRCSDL

This assay addresses Acetylcholinesterase (Homo sapiens) (UniProt P22303). Put plainly: Acetylcholinesterase (AChE) small molecule antagonists: enzyme-based qHTS assay (AID 1347397). Also: nearly all actives have a fitted effect of over 55% in size. As to conditions: Potency: AChE enzyme activity inhibition; series mostly up to 115 µM; activity change, negative = inhibition: at the top concentration. An excerpt: National Center for Advancing Translational Sciences [NCATS]
Division of Preclinical Innovation [DPI]
U.S. Environmental Protection Agency [EPA]
National Institutes of Environmental Health Sciences [NIEHS]
National Toxicology Program [NTP]
U.S. Food and Drug Administration [FDA]
Acetylcholinesterase (AChE) is the primary cholinesterase in the body that hydrolyzes a key neurotransmitter, acetylcholine. Inhibition of AChE activity can lead to neurotoxicity. The known inhibitors include organophosphorous pesticides (OP), chemical warfare agents, drugs, and various phytochemicals.
An enzyme-based assay with the recombinant human AChE and Amplite Colormetric acetylcholinesterase assay kit (AAT Bioquest, Sunnyvale, CA) was used to evaluate the chemicals in the Tox21 10K library that inhibit AChE activity. The assay uses 5, 5-dithiobis-(2-nitrobenzoic acid) (DTNB) to quantify the thiocholine produced from the hydrolysis of acetylthiocholine by AChE.
Tox21 Assay Protocol Summary:
For the enzyme-based AChE assay, recombinant human AChE (50 mU/mL) in 4 uL/well was dispensed into black, clear-bottom 1536-well plates using a Multidrop Combi dispenser (Thermo Scientific, MA). Then, 23 nL of compound or DMSO (vehicle control) was transferred into the assay plates by a Pintool Station (Wako Automation, CA). The plates were incubated for 30 min at room temperature, followed by the addition of 4 uL of colorimetric detection cocktail solution (DTNB, acetylthiocholine) into each well using a Flying Reagent Dispenser (Beckman Coulter, CA) and then 10 min incubation at room temperature.
With `CC1(C)C(=O)NC(=O)NC1=O`, the “activity change, negative = inhibition” value was 2.22% (inactive). Still for that read-out and setting: in the case of `COc1cc(OC)nc(Oc2cccc(Oc3nc(OC)cc(OC)n3)c2C(=O)O)n1` it was 1.77% (inactive); in that of `CCCCC(=O)Cl`, 2.06% (inactive). The same measure, in the same setting: in the case of `CC(COc1ccc(Oc2ccccc2)cc1)Oc1ccccn1` (stereo not given) it was 0% (inactive).

Take `COP(=S)(OC)Oc1c(Cl)cc(C)cc1Cl`: the “activity change, negative = inhibition” value was 0.387% (inactive). Same read-out and setting: in the case of `CC(C(=O)c1ccccc1)N(C)C` (stereo not given) it was 0.359% [at 53 µM] (inactive); in that of `C=C(C)CN(CC)c1c([N+](=O)[O-])cc(C(F)(F)F)cc1[N+](=O)[O-]`, -1.41% (inactive). On the same count and under the same terms, in the case of `Clc1cccc(N2CCNCC2)c1` it was 3.48% [at 53 µM] (inactive). The same measure, in the same setting: in the case of `CCC(C)n1c(=O)[nH]c(C)c(Br)c1=O` (stereo not given) it was 0.659% (inactive).

Consider `COP(=S)(OC)Oc1ccc(S(N)(=O)=O)cc1`, for which the “activity change, negative = inhibition” value was 1.62% [at 53 µM] (inactive). The same measure, in the same setting: in the case of `CC(C)CP(=S)(S)CC(C)C` it was 1.85% (inactive). Same read-out and setting: in the case of `CC(C)COP(=O)(OCC(C)C)OCC(C)C` it was 1.2% (inactive); in that of `c1cc2c(c(N3CCNCC3)c1)OCCO2`, -0.0651% [at 53 µM] (inactive); in that of `CC1CN1P(=O)(N1CC1C)N1CC1C` (stereo not given), 0.71% (inactive). Still for that read-out and setting: in the case of `CCN(CC)c1nc(C)cc(OP(=S)(OC)OC)n1` it was -4.74% (inactive); in that of `COC(=O)C(c1ccccc1)C1CCCCN1` (stereo not given), 0.0037% (inactive); in that of `C#C[C@]1(O)C=C[C@H]2[C@@H]3CCC4=CC(=O)CC[C@@H]4[C@H]3CC[C@@]21CC`, 0.406% [at 53 µM] (inactive). Take `CC(CCc1ccccc1)NC(C)C(O)c1ccc(O)cc1` (stereo not given): the “activity change, negative = inhibition” value was 1.56% [at 53 µM] (inactive).

`[As]#[In]`: the “activity change, negative = inhibition” value is 0.964% (inactive). With `CC(C)CC#N`, the “activity change, negative = inhibition” value was -2.33% (inactive).

Take `ClC(Cl)C(Cl)Cl`: the “activity change, negative = inhibition” value was 0.138% (inactive). With `COc1ccc2c(c1OC)CN1CCc3cc4c(cc3C1C2)OCO4` (stereo not given), the Potency was 5.49 µM (active). For the compound `OCCBr`, the “activity change, negative = inhibition” value is 0.818% (inactive).

For the compound `COc1cc(C[C@@H](C)N)c(OC)cc1C`, the “activity change, negative = inhibition” value was -0.54% (inactive).

As for `OCCSCSCCO`, the “activity change, negative = inhibition” value is 0.791% (inactive). Still for that read-out and setting: in the case of `C#CCN1C(=O)COc2cc(F)c(N3C(=O)C4=C(CCCC4)C3=O)cc21` it was -2.37% (inactive). On the same count and under the same terms, in the case of `O=C(Nc1ccccc1)c1ccccc1I` it was 3.58% (inactive). Same read-out and setting: in the case of `CC1=NNC(=O)N(/N=C/c2cccnc2)C1` it was -0.901% (inactive); in that of `N#CCNCC#N`, -0.263% (inactive); in that of `N#CCCC#N`, -0.14% (inactive). As for `CCCCOP(=O)(O)OCCCC`, the “activity change, negative = inhibition” value is -0.133% (inactive). Still for that read-out and setting: in the case of `COC(=O)C1=CCCN(C)C1` it was 0.495% [at 53 µM] (inactive); in that of `O=C(O)c1cccc(Cl)c1`, -0.274% (inactive). The same measure, in the same setting: in the case of `COCC(=O)N(c1c(C)cccc1C)N1CCOC1=O` it was 2.27% (inactive); in that of `O=NN1CCCCC1`, 0.945% (inactive); in that of `COC(=O)c1ccccc1S(=O)(=O)NC(=O)N(C)c1nc(C)nc(OC)n1`, -0.321% (inactive). Still for that read-out and setting: in the case of `C=CC1CC=CCC1` (stereo not given) it was 0% (inactive); in that of `CN1CCC(O)(c2ccc(F)cc2)C(C(=O)c2ccc(F)cc2)C1` (stereo not given), 0.478% [at 53 µM] (inactive). Consider `CCCCOC(=O)[C@@H](C)Oc1ccc(Oc2ccc(C#N)cc2F)cc1`, for which the “activity change, negative = inhibition” value was 0.132% (inactive). Same read-out and setting: in the case of `CN1C(=S)CN=C(c2ccccc2)c2cc(Cl)ccc21` it was 1.62% [at 53 µM] (inactive).
